High-throughput results: PubChem, National Center for Advancing Translational Sciences (NCATS)
GLS inh = inhibitors of human glutaminase (GLS). O94925. GLS enzymatic activity, qHTS titration. Potency, µM (top dose mostly 45.5 µM), for inactives: top-dose activity change, negative = inhibition, usual class: inhibitors. hit rate 0.21% among 410,000. AID 624170; also: % is scaled to controls: 0 for no effect and ±100 for the full control effect
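hKGA; 45 mM KH2PO4 pH 8.2 + 0.02% Tween-20; cpd via pin tool; 1 mM Gln soln; GluOx/HRP/Amplex Red; RT 30 min; fluor. t0 & final.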
JMJD2A Tudor = JMJD2A Tudor domain (human) inhibition | AlphaScreen JMJD2A-Tudor / H3K4me3 peptide binding | Potency, µM (titrated, usually from 114 µM), without a hit: at the highest dose activity change, negative = inhibition, actives largely listed as inhibitors | hit rate 4.4% among 390,000 | AID 504339; also: % is scaled to controls: 0 for no effect and ±100 for the full control effect; nearly all actives have a fitted effect of over 50% in size
BAZ2B block = inhibitors of human BAZ2B bromodomain; Q9UIF8; AlphaScreen BAZ2B-H3K14Ac peptide displacement; Potency, µM (top dose mostly 114 µM), inactives show at the highest dose activity change, negative = inhibition, actives largely listed as inhibitors; hit rate 4.4% among 360,000; also: % is scaled to controls: 0 for no effect and ±100 for the full control effect; nearly all actives have a fitted effect of over 60% in size
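In this displacement format the biotinylated H3(5-23) peptide acetylated at Lys14 serves as ligand at 50 nM, with BAZ2B at 50 nM in PBS pH 7.4 containing 0.01% Tween-20. Donor and acceptor beads are 10 ug/mL final.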
HP1b chromo inh = blocks HP1-beta chromodomain binding to methylated histone tails | Potency, µM (series often up to 114 µM), inactives show at the highest dose activity change, negative = inhibition, most hits filed as inhibitors | AID 540317 | AlphaScreen HP1-beta / biotin-H3K9me3 peptide binding | P83916 | hit rate 0.56% among 390,000; also: nearly all actives have a fitted effect of over 70% in size
Target sequence (P83916 whole entry, looked up): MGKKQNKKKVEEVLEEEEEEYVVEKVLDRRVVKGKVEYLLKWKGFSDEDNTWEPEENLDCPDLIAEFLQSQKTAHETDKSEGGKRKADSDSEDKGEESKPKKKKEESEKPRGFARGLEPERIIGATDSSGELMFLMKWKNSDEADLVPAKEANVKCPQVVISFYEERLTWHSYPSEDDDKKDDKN
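HP1-beta protein (50 nM final) preincubated 30 min at room temperature with biotinylated H3(1-18)K9me3 peptide (50 nM) in PBS pH 7.4, 0.01% Tween-20, then compound added for 30 min. AlphaScreen streptavidin donor/nickel chelate acceptor beads (10 ug/mL final), 30 min dark, luminescence read.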
G9a block = inhibitors of human histone lysine methyltransferase G9a. Q96KQ7. G9a H3K9 monomethylation, AlphaScreen, 2 h. Potency, µM (highest dose often 102 µM), for the others: top-dose activity, negative = inhibition, actives largely listed as inhibitors. hit rate 8.8% among 350,000. AID 504332; also: % is scaled to controls: 0 for no effect and ±100 for the full control effect; nearly all actives have a fitted effect of over 75% in size
Target sequence (Q96KQ7 913-1193 limits assumed): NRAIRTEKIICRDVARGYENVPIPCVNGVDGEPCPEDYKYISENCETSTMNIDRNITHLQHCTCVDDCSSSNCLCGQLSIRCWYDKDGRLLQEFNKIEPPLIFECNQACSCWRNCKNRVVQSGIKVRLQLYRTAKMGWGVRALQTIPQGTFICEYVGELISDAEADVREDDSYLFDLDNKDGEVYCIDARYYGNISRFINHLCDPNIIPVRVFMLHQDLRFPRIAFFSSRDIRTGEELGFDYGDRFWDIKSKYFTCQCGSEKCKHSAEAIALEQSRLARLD
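G9a (20 nM) was preincubated 15 min with compound, then reacted 2 h at room temperature with 500 nM biotin-H3K9 peptide and 20 µM SAM. Monomethyl-H3K9 detected by AlphaScreen using anti-H3K9me1 antibody.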
Active calls of the source: *; ? = inconclusive; . = not tested or not shown; ! = a repeat was not active; [ ] = dose if it differs, or a comment. An excerpt weighted towards active compounds, which were near 10% of everything screened. Calls follow the shape of the dose curve; as a rule, active = well fitted curve in the direction sought with a large enough effect; inconclusive = small, poorly fitted or top-dose-only effect, or another doubt; inactive = no such curve, though single readings can be large; an effect the other way counts as inactive or inconclusive. Potency is read from the fitted curve at half-maximal effect.

SMILES	GLS inh	JMJD2A Tudor	BAZ2B block	HP1b chromo inh	G9a block
COc1ccc(NC(=O)CNc2ccc(C#N)cc2)cc1	9.9%	-8.3%	-15.0%	26.5%	50.1µM*
COc1ccc(NC(=O)c2c(NC(=O)Cc3ccccc3)sc3c2CCCC3)cc1	-11.5%	-10.5%	3.1%	33.2%	17.0%[59 µM]
O=C(O)CCCC/C=C(\c1ccccc1)c1cccnc1	2.7%	.	.	.	?
Cn1nnnc1Sc1ncnc2scc(-c3cccc4c3sc3ccccc34)c12	-0.5%	39.8µM*!	.	27.0%	.
CSc1ncccc1C(=O)N1CCN(S(=O)(=O)c2cc(C)ccc2C)CC1	-17.5%	-4.7%	-15.4%	33.7%	-8.6%
COc1cccc(-c2nc(CS(=O)CC(=O)NCc3ccccc3Cl)c(C)o2)c1 (stereo not drawn)	0.0%	-18.1%	-36.7%	18.9%	35.5µM*
C=CCNc1nc(-c2ccc(OC)cc2OC)cs1	11.6%	?	56.2µM*	-14.6%	?
CCn1c(O)c(/C=C2\C=Nc3ccccc32)sc1=Nc1ccc(C)cc1	18.5%	-25.3%	1.5%[57.1 µM]	10.0%	8.2%
Cc1cc(C)c2c(N)c(C(=O)N3CCc4ccccc4C3)sc2n1	3.1%	1.4%	-15.3%	99.1%	70.8µM*
Cc1cc(C(=O)NNc2ccccc2F)no1	8.5%	-4.1%	-1.2%	45.4%	39.8µM*
Cc1ccc(Cl)cc1N1CCN(C(=O)Cn2cnc3sc(C)c(S(=O)(=O)N4CCC(C)CC4)c3c2=O)CC1	-9.7%	-2.4%	2.9%	29.4%	-3.2%[59 µM]
Cc1ccc(F)c(C2C3C=CCCC3(C)C(=O)N2Cc2ccccc2)c1 (stereo not drawn)	.	-3.4%	.	36.5%	.
Cc1cc(C)nc(SCc2nnc(SCC(=O)Nc3nc(-c4ccccc4)cs3)n2-c2ccccc2)n1	12.0%	79.4µM*	1.1%	-1.6%	?
CCn1c(CSc2nccn2C)nc2cc(C(=O)O)ccc21	-13.7%	31.6µM*	50.1µM*	20.2%	-38.5%[12.7 µM]
O=C(O)c1ccc(N/N=C/c2ccc(-c3ccccc3)cc2)cc1	10.0%	-33.1%	.	-12.6%	44.7µM*
CCCCCN(C(=O)CCC(=O)OCC(=O)N1CCCC(C)C1)c1c(N)n(CCCC)c(=O)[nH]c1=O (stereo not drawn)	-2.2%	-14.7%	-1.8%	23.0%	.
CSc1nc2c(c(=O)[nH]1)C(c1ccccc1)C1=C(CC(C)(C)CC1=O)N2 (stereo not drawn)	-2.3%	6.0%[11.4 µM]	-22.6%	36.2%	7.4%
C[C@H](CO)N1C[C@H](C)[C@H](CN(C)S(=O)(=O)c2ccc3ccccc3c2)OCc2cnnn2CCCC1=O	-3.8%	.	.	.	.
CCOc1ccccc1NC(=O)CSc1nnc2ccc(-c3cccnc3)nn12	0.0%	-5.2%	-14.9%	31.0%	5.3%
COC(=O)c1ccccc1NC(=O)c1c(C)oc2ncn(C)c(=O)c12	3.5%	-12.9%	-7.0%	25.5%	-6.0%[59 µM]
Cc1c(CNCCCc2ccccc2)c(C(=O)O)c(C)n1Cc1ccc(Cl)cc1	10.9%	?	?	-5.3%	-1.7%[59 µM]
CC(/C=N/n1c(-c2ccccc2)n[nH]c1=S)=C\c1ccco1	-24.2%	50.1µM*	50.1µM*	-19.6%	2.24µM*
COc1ccc(CCN2C(=O)C3C4C=CC(C4)C3C2=O)cc1OC (stereo not drawn)	2.4%	-2.6%	-5.8%	30.5%	-8.2%
COC(=O)c1cc(S(=O)(=O)N(Cc2ccccc2)C(C)(C)C)c[nH]1	7.4%	-17.9%	?	16.4%	-5.4%
C=CCn1c(=O)/c(=C/c2ccc(Cl)cc2)s/c1=C(\C#N)c1nnc2n1CCCCC2	2.3%	-30.6%	.	2.4%	.
SMILES	GLS inh	JMJD2A Tudor	BAZ2B block	HP1b chromo inh	G9a block
Cc1cc2nc(C)n(CCCNC(=O)Nc3cccc4ccccc34)c2cc1C	-24.0%	50.1µM*	-11.3%	3.7%	-27.2%
CC(=O)Nc1ccc(S(=O)(=O)N(C)CC(=O)OCC(=O)N2CCc3ccccc32)cc1	-12.7%	5.0%	2.1%	33.4%	50.1µM*
Cn1c(SCC(=O)Nc2nccs2)nnc1-c1ccncc1	4.9%	?	7.6%	18.1%	12.6%[2.33 µM]
Cc1cc(C)c(S(=O)(=O)NCC(c2ccc(N(C)C)cc2)N2CCOCC2)c(C)c1 (stereo not drawn)	18.7%	50.1µM*	39.8µM*	?	?
COc1ccc(/C=N/NC(=O)CNC(=O)c2cccs2)cc1	4.9%	-8.0%	6.1%	27.3%	19.2%[59 µM]
CC1CCN(CCCNC(=O)c2cc(Sc3ccc(F)cc3)nc3ccccc23)CC1	-3.9%	-28.7%	-4.3%	-7.1%	0.5%[59 µM]
CCOCCc1nn2c(=O)cc(COC(=O)c3ccccc3NC(=O)c3ccccc3F)nc2s1	1.3%	9.3%	0.2%	37.1%	-3.9%[12.7 µM]
O=C(O)Cc1c[nH]c2cccc(O)c12	?	22.4µM*	35.5µM*	35.5µM*	-33.3%[12.7 µM]
O=C1c2ccccc2C(Nc2cccnc2)N1Cc1ccc2c(c1)OCO2 (stereo not drawn)	-7.8%	-17.4%	2.4%	12.2%	?
COc1ccc(NC(=O)Cn2c(=O)oc3cc(S(=O)(=O)NCc4ccccc4)ccc32)c(OC)c1	2.7%	-10.6%	4.1%	-13.5%	1.2%[59 µM]
CCOC(=O)C1=C(c2ccccc2)N=c2s/c(=C\c3cc(OC)c(OC)c(OC)c3)c(=O)n2C1c1cccs1 (stereo not drawn)	4.0%	-20.3%	?	17.5%	?
OCCCc1n[nH]c(=S)n1-c1ccccc1	-1.3%	1.4%	-27.5%	40.3%	?
COc1ccccc1/C=N/OCC(=O)NCc1ccc2c(c1)OCO2	4.6%	-13.7%	0.7%	13.7%	-36.1%
CCOC(=O)c1c(NC(=O)c2ccoc2C)sc(C(=O)N(C)C)c1C	-1.8%	?	8.2%	-7.6%	31.6µM*
COc1ccc(OC)c2sc(N(CCCN(C)C)C(=O)CCS(=O)(=O)c3ccccc3)nc12	11.8%	-26.2%	-27.3%	10.0%	20µM*
CCOC(=O)[C@H]1[C@H]2COc3ccc(Br)cc3[C@@H]2N2C(=O)CN(Cc3ccc(F)cc3)C(=O)[C@@]12C	-3.7%	-11.0%	0.3%	26.0%	-1.6%[0.501 µM]
COc1cc(S(=O)(=O)NCCc2c(C)[nH]c3ccc(C)cc23)ccc1Br	6.5%	50.1µM*	?	?	?
CCc1ccccc1NC(=O)CN(C)Cc1nc(N)nc(Nc2ccccc2C)n1	-13.5%	?	-37.6%	9.6%	-32.4%
COc1cccc(-c2csc(NC(=O)Oc3ccccc3)n2)c1	-4.5%	89.1µM*	?	?	-2.4%
Cc1cc2nc(-c3ccc(SCc4ccc(C(=O)O)cc4)nc3)[nH]c2cc1C	-22.5%	?	31.6µM*	1.6%	31.6µM*
COc1ccc(CN2C(=O)C(CC(=O)NC3CCCCC3)CC(C(=O)N(C(C)C)C(C)C)=C2C)cc1 (stereo not drawn)	-1.9%	.	.	.	.
CSCC[C@H](NC(=O)c1ccc(Cl)c(S(=O)(=O)N2CCCC2)c1)c1nc2ccccc2[nH]1	-12.2%	-25.8%	?	4.6%	35.5µM*
CCCCNc1cc(=O)oc2ccccc12	2.4%	-9.2%[57.1 µM]	-3.5%	41.9%	13.9%[12.7 µM]
CC(/C=C/c1ccco1)=N\NC(=O)c1cccnc1	-16.7%	-24.4%	-7.5%	9.8%	50.1µM*
